# Test results from PubChem BioAssay (NCI).
# This is part of a sample that, as a whole, favours compounds with a hit. Of some 83,000 tested, about 20% had one in any assay.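 Single-concentration screen, 48 h exposure, 96-well plates. Endpoint: percent growth. Below 10 = active.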 Unmarked numbers belong to inactive results. Active and inactive are the calls of the source.
# Experiments:
# Assay in all cases: NCI-60 one-dose screen, 48 h (100 = growth as untreated, 0 = no growth, -100 = all killed)
# Conditions in all cases: 10 µM unless noted
# T-47D breast = system: T-47D breast
# BT-549 breast = system: BT-549 breast
# MDA-MB-435 melanoma = system: MDA-MB-435 melanoma
# SW-620 colon = system: SW-620 colon
# MCF7 breast = system: MCF7 breast
# HCT-116 colon = system: HCT-116 colon
# HCC-2998 colon = system: HCC-2998 colon
# KM12 colon = system: KM12 colon
SMILES,growth (T-47D breast),growth (BT-549 breast),growth (MDA-MB-435 melanoma),growth (SW-620 colon),growth (MCF7 breast),growth (HCT-116 colon),growth (HCC-2998 colon),growth (KM12 colon)
CCCN1CCN(c2ccc3nc(-c4ccc5nc(-c6cc(OC)c(OC)c(OC)c6)[nH]c5c4)[nH]c3c2)CC1,65.9%,83.2%,55.1%,75.7%,23.8%,55.1%,94.2%,77%
COc1ccc(-c2cc(-c3cc(OC)ccc3O)[nH]c(=O)c2C#N)cc1,45.6%,22.1%,-0.171% (active),34.4%,46.4%,33.6%,72.9%,41.8%
CCNCCNc1cc(-c2ccc(C(F)(F)F)cc2)c(C#N)c2nc3cc(Cl)c(Cl)cc3n12,-53.2% (active),-2.28% (active),-92.6% (active),-81.8% (active),-70.6% (active),-88.3% (active),-88.9% (active),-77.7% (active)
CN(C)c1ccc2cc(-c3ccc(Cl)c(Cl)c3)c(N)nc2c1,18.6%,48.3%,22.4%,30.1%,24.3%,13.3%,44.7%,28.9%
Cc1ccc(O)c(C(=O)c2ccccc2Cl)c1,108%,93.8%,93.2%,98.4%,101%,99%,56.2%,116%
COc1ccc(N(C)c2nc(Cl)nc3cnn(C)c23)cc1,43.5%,-13.9% (active),-22.8% (active),27.8%,15.4%,-18.4% (active),17.6%,6.55% (active)
N#Cc1c(NC(=O)c2ccccc2I)sc2c1CCCC2,61.4%,52.2%,-4.69% (active),21%,15%,26.4%,71.6%,34.2%
Cc1[nH]c(-c2nc3ccccc3[nH]2)c(C)c1C(=O)NNc1ccc(Cl)cc1,85.1%,105%,97.8%,99.6%,87.6%,94%,108%,95.5%
CCCCNC(=O)NS(=O)(=O)c1ccc(N2N=C(c3ccc(C)cc3C)CC2c2ccc(N(C)C)cc2)cc1 (stereo not drawn),70.4%,45.6%,9.98% (active),61.8%,37.4%,39.3%,46.1%,49.2%
C=C1C(=O)O[C@H]2[C@H]1CC/C(COC(=O)/C=C\C(=O)NCc1ccc(Cn3c(=O)sn(-c4ccc(Cl)cc4)c3=O)cc1)=C\CC[C@@]1(C)O[C@@H]21,-44.1% (active),-40.9% (active),-80.3% (active),-65.7% (active),-52% (active),-66% (active),-76.8% (active),-72.7% (active)
Cc1c(C(=O)O)nnn1-c1nccs1,90.4%,96.4%,96.2%,94%,99.6%,89.5%,113%,98.8%
CCC(=O)OC1=C(C)SC2=NC(c3ccc(Cl)c(Cl)c3)=CC(c3cc(OC)c(OC)c(OC)c3)N21 (stereo not drawn),97.5%,103%,103%,109%,94.1%,95%,110%,107%
NS(=O)(=O)Oc1ccc(NC(=O)C23CC4CC(CC(C4)C2)C3)cc1Cl,75.4%,99.3%,99.5%,106%,97.3%,107%,103%,95.8%
CCN(CC)CCOC(=O)Nc1ccccc1Cl,98.6%,81.3%,108%,101%,101%,72.7%,101%,103%
NC(N)=N/N=C(/c1ccccc1)c1ccc(N)cc1,107%,72.7%,91.2%,111%,97%,115%,103%,112%
O=S(=O)(NCCNc1cc(-c2c(-c3cccc(O)c3)nc3sccn23)ccn1)c1ccc(Br)cc1,23.8%,55.2%,26.1%,76.8%,37.4%,47.9%,95.3%,51.3%
Cc1c(Cl)cccc1NS(=O)(=O)c1ccccc1,109%,105%,101%,106%,107%,104%,109%,116%
CNC(=O)c1c(NC(=O)c2ccc(C(C)(C)C)cc2)sc2c1CCC(=O)C2,-23.5% (active),1.12% (active),-9.83% (active),-62.3% (active),8.99% (active),0.171% (active),23.3%,-7.97% (active)
N#Cc1cnn2c(-c3ccc(Cl)cc3)nc(NCCc3ccccc3)nc12,50.9%,100%,101%,98.1%,79.7%,81.5%,106%,88%

SMILES,growth (T-47D breast),growth (BT-549 breast),growth (MDA-MB-435 melanoma),growth (SW-620 colon),growth (MCF7 breast),growth (HCT-116 colon),growth (HCC-2998 colon),growth (KM12 colon)
CCCCCCNC(=O)c1cc(NCc2cc(O)ccc2O)ccc1O,21.3%,22.4%,71.5%,76.8%,54.9%,75%,105%,69.1%
CN1CCC(=C2c3ccccc3C=Cc3ccccc32)CC1,72.6%,113%,80.2%,81.1%,80.5%,66.3%,92.5%,94.4%
CN(C)c1ccc(/C=C/c2c(F)cccc2F)cc1,58.3%,94.7%,101%,104%,49.7%,91.8%,95.1%,91.7%
O=C1Nc2ccccc2/C1=N/N=C/c1ccsc1,87%,112%,105%,97.8%,49.5%,103%,108%,102%
CC(=O)OCCc1ccccc1,66.7%,107%,104%,105%,103%,94.7%,87%,150%
C/C(=N\NC(N)=S)c1nc2ccc(Cl)cc2[nH]1,40.5%,74.9%,54.6%,41.4%,8.53% (active),35.6%,55.8%,32.1%
Cc1cccc(-c2cc(O)c(C(=O)N3CCOCC3)s2)c1,18.9%,51.2%,-50% (active),28%,19.5%,27.7%,63.2%,25.5%
COc1ccc(OC)c(/C=C2\COc3ccc(O)c(O)c3C2=O)c1,25.2%,39%,12.1%,9.79% (active),14.9%,3.33% (active),53.9%,16.4%
O=C(Oc1ccc([N+](=O)[O-])cc1)c1ccc(CBr)cc1,125%,105%,98.8%,94.9%,75.1%,87.8%,103%,103%
COc1cc(/C=C2\C=C(c3ccccc3)N(CCc3ccccc3)C2=O)cc(OC)c1OC,56.9%,91.3%,89.5%,85.2%,70.9%,52.2%,102%,80.6%
O=c1[nH]c(NCc2nnnn2-c2ccc(Br)cc2)nc2sc3c(c12)CCCC3,74.3%,104%,97.4%,93.7%,92%,81.2%,110%,96.1%
COc1ccc(C2CC(c3cnccn3)=NN2)cc1OC (stereo not drawn),98.7%,83.1%,117%,109%,92.8%,85.7%,99.4%,109%
COc1cc(NC(=O)c2cc(O)c(CC=C(C)C)c(O)c2)cc2c1O[C@]1(C)CC[C@@H](O)C(C)(C)[C@H]1C2,7.15% (active),8.48% (active),24.2%,14.7%,10.5%,23.8%,48.7%,31.1%
NC(N)=N/N=C(/c1ccccc1)c1ccccc1F,3.86% (active),70.8%,-56% (active),40%,15.9%,-28.7% (active),2.85% (active),13.8%
COc1cc(-c2ccc(N=Nc3c(O)c(C(=O)Nc4ccccc4OC)cc4ccccc34)c(OC)c2)ccc1N=Nc1c(O)c(C(=O)Nc2ccccc2OC)cc2ccccc12,103%,90.2%,99.9%,91.8%,91.1%,81.8%,97.7%,94.8%
COc1cc(C2CC(c3ccc(Nc4nc(Nc5ccc(F)cc5)nc(Nc5ccc(Cl)cc5)n4)cc3)=NN2C(C)=O)cc(OC)c1OC (stereo not drawn),19%,13.4%,95.7%,87%,46.6%,55.1%,89.3%,71.2%
Nc1nc(N)c(-c2ccc(Cl)cc2)c(/C=C/c2ccc([N+](=O)[O-])cc2)n1,84.7%,92.3%,41.9%,26.4%,82.2%,48.9%,77.6%,83.1%
Oc1[nH]c2ccccc2c1/C=c1/cc2c(c(-c3ccc(F)cc3)n1)=Nc1ccccc1-2,-37.1% (active),-31.3% (active),-30.4% (active),-10.6% (active),-62.4% (active),-61.3% (active),-63.7% (active),14.6%
Cc1[nH]c(-c2nc3ccccc3[nH]2)c(C)c1C(=O)N1CCc2sccc2C1,72.9%,94.1%,94.9%,89%,90.2%,92.6%,110%,97.6%

SMILES,growth (T-47D breast),growth (BT-549 breast),growth (MDA-MB-435 melanoma),growth (SW-620 colon),growth (MCF7 breast),growth (HCT-116 colon),growth (HCC-2998 colon),growth (KM12 colon)
Cc1cc(-c2ccc(N(C)C)cc2)c2sc(=O)[nH]c2n1,67.6%,74.6%,4.12% (active),38.3%,28.4%,50.1%,77.5%,39%
CC(=O)c1cc2c(o1)C(=O)c1ccccc1C2=O,-25.3% (active),-87.7% (active),-94.4% (active),-77.4% (active),-65.6% (active),-83.6% (active),-87.8% (active),-63.6% (active)
Cc1ccccc1NC(=O)CN(C)C,95.6%,106%,108%,108%,97.4%,101%,116%,107%
COC(=O)[C@]12CC[C@@H](C)[C@H](C)[C@@H]1C1=CC[C@@H]3[C@@]4(C)C(C=O)=C[C@@](C)(CO)C4=CC[C@@]3(C)[C@]1(C)CC2,20.8%,27.7%,39.6%,27.9%,18.1%,6.65% (active),16.1%,21.6%
Cc1c2c(cn1Cc1ccccc1)CCc1cn[nH]c1-2,90.3%,96.5%,26.8%,95.8%,81.5%,89.5%,86.1%,78.8%
N=C(N)c1ccc(-c2ccc(/C=C/c3ccccc3)s2)cc1,37.8%,93.9%,-34.9% (active),-67.1% (active),-74.2% (active),-79% (active),-63.7% (active),-47.1% (active)
COc1cc(C2CC(=O)Nc3n[nH]c(-c4ccccc4)c32)cc(OC)c1OC (stereo not drawn),67.3%,52.4%,-2.19% (active),44.5%,47.1%,45.1%,68%,51.5%
N=C(N)c1ccc(-c2ccc(-c3ccc(Cl)cc3Cl)o2)cc1,57.6%,94.7%,-63.6% (active),-67.3% (active),-73.7% (active),-68.8% (active),-93.2% (active),-77.7% (active)
CC(C)CCC[C@@H](C)[C@H]1CCC2C3=CCn4c(=O)ccc(=O)n4C3CC[C@@]21C (stereo partly drawn),-75.2% (active),-30.9% (active),-87.1% (active),-65.5% (active),-92.5% (active),-100% (active),-93.1% (active),-97.5% (active)
O=C1Nc2ccccc2SC1C1SC(=S)N(Cc2ccccc2)C1=O (stereo not drawn),24.1%,42.4%,0.237% (active),20.9%,17.8%,42.8%,136%,-48.5% (active)
O=C1Nc2ccccc2/C1=N/N=C/c1ccc(OC2OC(CO)C(O)C(O)C2O)cc1 (stereo not drawn),105%,109%,106%,101%,103%,107%,115%,110%
N#Cc1c(-c2ccccc2)nc(SCC2CO2)nc1N1CCOCC1 (stereo not drawn),15.4%,11.4%,69.3%,84.4%,44.8%,95%,101%,87.1%
c1ccc2[nH]c(SSc3nc4ncncc4[nH]3)nc2c1,46.5%,46.7%,19.7%,36.3%,9.76% (active),20.8%,18.2%,15.1%
COc1ccc(C2CC(c3ccc4ccccc4c3)=NN2c2nc(O)c(C3=c4cc(Cl)ccc4=NC3=O)s2)cc1 (stereo not drawn),-79.9% (active),-26% (active),-64.6% (active),-42.4% (active),-22.4% (active),,-54.1% (active),-59.3% (active)
O=C(/C=C/C12c3ccccc3C(c3ccccc31)C1C(=O)N(c3ccccc3)C(=O)C12)c1ccccc1 (stereo not drawn),40.7%,,-1.64% (active),1.65% (active),14.7%,-57.7% (active),-65% (active),-41.3% (active)
Cn1ncc2c(Nc3ccc(Br)cc3)nc(Nc3ccc(Br)cc3)nc21,29.1%,62.5%,33.5%,52.7%,3.89% (active),37%,,37.1%
CN(CCCCCCCCNc1ccnc2ccccc12)Cc1ccc(-c2ccc(-c3ccc(C#N)cc3)s2)cc1,-33.6% (active),,-91.6% (active),-76.3% (active),-76.5% (active),-86.5% (active),-89.6% (active),-68.6% (active)
CCCCCCNCc1cc(C(C)(C)C)cc(CNCCCCCC)c1O,-41.6% (active),-81% (active),-82.8% (active),-69.6% (active),,-90.8% (active),-85.2% (active),-83% (active)
